{"source": "the OligoGym collection"}
{"molecular_target": "NUDT18", "assay": "pooled miR-30 sensor sort-seq; sequence = guide strand", "details": "shRNA"}
{"sequence": "ACTAACACCCACACTGTCTGGG", "sensor-assay potency score (higher = more potent)": -0.0585}
{"sequence": "TTACTCAGCAACGTGCTCCTCC", "sensor-assay potency score (higher = more potent)": 0.514}
{"sequence": "TTGCAGGTCTTCCTCCATCACC", "sensor-assay potency score (higher = more potent)": -1.52}
{"molecular_target": "NUDT8", "assay": "pooled miR-30 sensor sort-seq; sequence = guide strand", "details": "shRNA"}
{"sequence": "ATCTTGGTCAGCCGGGTCGCAC", "sensor-assay potency score (higher = more potent)": -1.97}
{"sequence": "TGTGCACCACATCTTGGTCAGC", "sensor-assay potency score (higher = more potent)": -0.734}
{"sequence": "TGGTCAGCCGGGTCGCACTTGC", "sensor-assay potency score (higher = more potent)": -1.47}
{"sequence": "TTGTGCCTCCCGGTCAGGCGGC", "sensor-assay potency score (higher = more potent)": -1.45}
{"sequence": "TTTGCGGATCATACACAGGCCG", "sensor-assay potency score (higher = more potent)": -0.907}
{"sequence": "ACCACATCTTGGTCAGCCGGGT", "sensor-assay potency score (higher = more potent)": -1.55}
{"sequence": "TACACCAGCAAGCACTGGCACC", "sensor-assay potency score (higher = more potent)": -1.4}
{"sequence": "TACAGCAGCGCCGGCACCCCAC", "sensor-assay potency score (higher = more potent)": -1.1}
{"sequence": "TTGCGGATCATACACAGGCCGC", "sensor-assay potency score (higher = more potent)": -1.79}
{"sequence": "TGGGAAACTGACGTCGCCCTTG", "sensor-assay potency score (higher = more potent)": -0.952}
{"sequence": "TTGGTCAGCCGGGTCGCACTTG", "sensor-assay potency score (higher = more potent)": -1.16}
{"sequence": "TCAGCCGGGTCGCACTTGCCGC", "sensor-assay potency score (higher = more potent)": -1.59}
{"molecular_target": "NUP188", "assay": "pooled miR-30 sensor sort-seq; sequence = guide strand", "details": "shRNA"}
{"sequence": "TATCGCATGAATCAGCTCCAAG", "sensor-assay potency score (higher = more potent)": -1.05}
{"sequence": "TAGGTGTCTGTGCTGTGCCGTT", "sensor-assay potency score (higher = more potent)": -0.606}
{"sequence": "TTACACAGGGTACAAGTCCTTG", "sensor-assay potency score (higher = more potent)": -0.672}
{"sequence": "TTGCTCTTTAAACATCTTGGTT", "sensor-assay potency score (higher = more potent)": -0.993}
{"sequence": "TAACTCTCTCTTCCACTGCCGG", "sensor-assay potency score (higher = more potent)": -0.922}
{"sequence": "TAATGCTGCAGCATCTTTCGAC", "sensor-assay potency score (higher = more potent)": -0.404}
{"sequence": "TAGAACAGCAATGAGGTTGTTT", "sensor-assay potency score (higher = more potent)": 0.0605}
{"sequence": "TATTGGTCTGCCTACTACCAAA", "sensor-assay potency score (higher = more potent)": -1.79}
{"sequence": "TTTTCTTGTCCAGCTCTCCAAG", "sensor-assay potency score (higher = more potent)": -0.925}
{"sequence": "TACTACATAGTATATCTCCAAG", "sensor-assay potency score (higher = more potent)": -1.14}
{"sequence": "TATTGATAACTGTCTGTCCTGC", "sensor-assay potency score (higher = more potent)": -0.496}
{"sequence": "TACTCTAACAAGGAGGTGCAGC", "sensor-assay potency score (higher = more potent)": -0.568}
{"molecular_target": "NUP214", "assay": "pooled miR-30 sensor sort-seq; sequence = guide strand", "details": "shRNA"}
{"sequence": "TAGAACATCATTCACATCTTGG", "sensor-assay potency score (higher = more potent)": -0.0154}
{"sequence": "TTTATCAACTATTTTGTTGGGA", "sensor-assay potency score (higher = more potent)": 1.13}
{"sequence": "TAACTCTTCCAACTCCTTCTGA", "sensor-assay potency score (higher = more potent)": -0.0589}
{"sequence": "TTGACTTTGACAGCAGAGGTTG", "sensor-assay potency score (higher = more potent)": -0.446}
{"sequence": "TAATCTGATCACTTTGTCGAGC", "sensor-assay potency score (higher = more potent)": -0.175}
{"sequence": "TTTTGTTGGGATCATCTCCGGG", "sensor-assay potency score (higher = more potent)": -0.302}
{"sequence": "TTTAGTAGGAAAAATCTGCAAG", "sensor-assay potency score (higher = more potent)": -0.492}
{"sequence": "TAATGATGCTGTCTCTCCGTGC", "sensor-assay potency score (higher = more potent)": -0.651}
{"sequence": "TAAAGTTCACAAATATCTCTGG", "sensor-assay potency score (higher = more potent)": 0.255}
{"sequence": "TTTGTTGGGATCATCTCCGGGT", "sensor-assay potency score (higher = more potent)": -0.0183}
{"sequence": "TTATCAACTATTTTGTTGGGAT", "sensor-assay potency score (higher = more potent)": 0.33}
{"sequence": "TTTGTTGGACACAGCAAGCAGA", "sensor-assay potency score (higher = more potent)": -0.715}
